From PubChem BioAssay
This is a sample that favours compounds with a hit; in the whole collection about 3.3% have one here.
USP1-UAF1 inh: inhibitors of human USP1/UAF1 deubiquitinase; 0.23% of 390,000 active; recombinant USP1/UAF1, Ub-Rhodamine cleavage fluorescence; Potency, µM (top dose mostly 57.1 µM), actives largely listed as inhibitors; O94782; further: nearly all actives have a fitted effect of over 60% in size
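In this screen, compounds sit with the deubiquitinase complex (1nM) for 15 min at room temperature before Ub-Rho is added at 150nM final. Fluorescence rise is then followed for 6 reads every 60 seconds.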
WRN inhibitor: blocks human WRN helicase; Q14191; WRN helicase unwinding, fluorescent forked duplex, kinetic; Potency, µM (highest dose often 114 µM), usual class: inhibitors; 0.46% of 360,000 active; AID 651768; further: nearly all actives have a fitted effect of over 55% in size
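Fluorescence dequenching readout, ex 525 nm/em 598 nm, kinetic mode: forked duplex DNA (100 nM final) with adjacent fluorophore and quencher unwound by WRN (20 nM final) with 2 mM ATP. Compound preincubation 15 min, room temperature.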
USP2a block: inhibitors of human ubiquitin-specific protease USP2a; O75604; USP2 core, Ub-CHOP2 coupled fluorogenic reporter, 485/531; Potency, µM (top dose mostly 38.3 µM), most hits filed as inhibitors; 0.01% of 330,000 active
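Deubiquitinase activity read as fluorescence (485/531 nm) after Ub-CHOP2 cleavage activates the enterokinase reporter on its substrate; USP2 core 10nM, Ub-CHOP2 and substrate 25nM each, 30min compound preincubation then 60min RT; data normalized to NEM, curves fitted.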
PI5P4K alpha inh: PI5P4K alpha (human) kinase inhibition | P48426 | PI5P4Kalpha enzyme, ADP-Glo luminescence, 60 min; hits give low values | max response, % | 1.2% of 330,000 active; active means max response of -50% or lower; inconclusive means between -30% and -50%; inactive means -30% or higher; further: value at the top dose of about 77 µM
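Reactions run in 0.038 M HEPES pH 7.4, 0.28 mM EGTA, 0.1% CHAPS and 5% DMSO, with PI5P4Kalpha, substrate, compound and 5 microM ATP final, one hour at room temperature. Readout is ADP-Glo luminescence.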
PLK1 PBD inh: blocks phosphopeptide binding to human PLK1 polo-box domain; P53350; Plk1 PBD binding of FITC phosphopeptide, fluorescence polarization; Potency, µM, usual class: inhibitors; 2.8% of 360,000 active; AID 720504; further: series mostly up to about 57 µM; nearly all actives have a fitted effect of over 65% in size
Target sequence (P53350 whole entry, looked up, the tested form may be a part): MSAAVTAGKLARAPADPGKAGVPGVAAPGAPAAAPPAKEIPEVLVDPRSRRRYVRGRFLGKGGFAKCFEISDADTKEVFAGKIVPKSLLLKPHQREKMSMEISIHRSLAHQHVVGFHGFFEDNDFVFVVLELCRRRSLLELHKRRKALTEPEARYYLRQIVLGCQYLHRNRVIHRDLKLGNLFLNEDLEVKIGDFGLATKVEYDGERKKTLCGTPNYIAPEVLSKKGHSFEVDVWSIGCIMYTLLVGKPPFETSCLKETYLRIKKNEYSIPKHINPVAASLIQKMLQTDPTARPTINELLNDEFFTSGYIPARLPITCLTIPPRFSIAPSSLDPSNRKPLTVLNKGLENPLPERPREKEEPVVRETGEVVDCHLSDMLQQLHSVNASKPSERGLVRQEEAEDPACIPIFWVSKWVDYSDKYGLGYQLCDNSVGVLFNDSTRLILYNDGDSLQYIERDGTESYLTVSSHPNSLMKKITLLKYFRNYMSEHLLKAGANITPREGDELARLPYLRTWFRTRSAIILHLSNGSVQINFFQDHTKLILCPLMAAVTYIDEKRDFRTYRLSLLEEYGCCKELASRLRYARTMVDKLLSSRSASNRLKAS
Each line names hits and unclear results; the compound was inactive in the other large screens. Unless noted, the call rests on the fitted dose curve; in most records, active means well fitted curve in the direction sought with a large enough effect; inconclusive means small, poorly fitted or top-dose-only effect, or another doubt; inactive means no such curve, though single readings can be large; an effect the other way counts as inactive or inconclusive.

CN1C(=O)C(N=Nc2ccc([N+](=O)[O-])cc2)SC1=S (stereo not given)	WRN inhibitor inconclusive, PI5P4K alpha inh inconclusive, PLK1 PBD inh 13.4µM (no result: USP2a block)
Cc1ccccc1OCC(=O)N/N=C/C=C/c1ccccc1	PLK1 PBD inh 29.9µM
COC(=O)C1CCN(c2cc(Cl)nc(N)n2)CC1	none
Clc1ccc(-n2nnnc2Sc2ncnc3sccc23)cc1	PLK1 PBD inh 8.44µM (no result: USP2a block)
CC(C)c1ccc(S(=O)(=O)NCc2nc3cccnc3n2Cc2ccc(F)cc2)cc1	none (no result: WRN inhibitor, USP2a block, PI5P4K alpha inh, PLK1 PBD inh)
Cc1ccc(OCC(=O)N/N=C/C=C/c2ccco2)cc1	PI5P4K alpha inh -63.8, PLK1 PBD inh inconclusive
CC1=C(C(=O)OCc2ccccc2)C(c2ccccc2OS(=O)(=O)c2ccc(C)cc2)NC(=O)N1CCCC(=O)O (stereo not given)	PI5P4K alpha inh -71.9 (no result: USP2a block)
Cc1nnc(N(C(=O)c2cnccn2)c2ccccc2)s1	PLK1 PBD inh 10.6µM
COc1ccc(-c2cn3cccnc3n2)cc1NC(=O)COc1ccccc1	none (no result: WRN inhibitor, USP2a block, PI5P4K alpha inh, PLK1 PBD inh)
O=S(=O)(NCCSc1ccccc1)c1ccc(F)cc1	PLK1 PBD inh 24µM
COc1cccc2c(SCC(=O)N/N=C/c3ccccc3)cc(C)nc12	none
Cc1cc2nc(C)c(=O)n(C)c2cc1C	PLK1 PBD inh 13.4µM
Cc1ccccc1C(=O)NCc1ccc2c(c1)CCN2C(=O)c1ccc(F)cc1	none (no result: WRN inhibitor, USP2a block, PI5P4K alpha inh, PLK1 PBD inh)
CC(C)(C)S(=O)(=O)/C(C#N)=C/c1cccn1S(=O)(=O)c1ccccc1	none (no result: USP1-UAF1 inh, USP2a block)
CCCCN(C)CCCNC(=O)Cn1ncc2c3ccccc3n(Cc3cc(C)ccc3C)c2c1=O	none (no result: WRN inhibitor, USP2a block, PI5P4K alpha inh, PLK1 PBD inh)
CC(/C=N/NC(=O)c1cc(C(C)C)[nH]n1)=C\c1ccccc1	PLK1 PBD inh 30µM
Cc1ccc(S(=O)(=O)N2CCCc3cc(NC(=O)c4ccc(C(C)(C)C)cc4)ccc32)cc1	none (no result: WRN inhibitor, USP2a block, PI5P4K alpha inh, PLK1 PBD inh)
COC(=O)C1(C)NC(c2cccs2)C2C(=O)N(c3ccccc3F)C(=O)C21 (stereo not given)	none
CCC(c1c(C)n(C)n(-c2ccccc2)c1=O)c1c(C)n(C)n(-c2ccccc2)c1=O	none (no result: PI5P4K alpha inh)
CCn1c(SCc2ccc(Cl)cc2)nnc1-c1ccccc1	PLK1 PBD inh 26.7µM
COc1cc(/C=C2\SC(=S)N(N3CCOCC3)C2=O)ccc1O	PLK1 PBD inh inconclusive
CCCCC(C(=O)O)C(C)CC(=O)Nc1nncs1 (stereo not given)	PLK1 PBD inh 21.2µM
CCCOc1ccc(CNC(=O)c2oc3ccc4c(c3c2C)C(=O)CC(C)(CC)O4)cc1 (stereo not given)	none (no result: WRN inhibitor, USP2a block, PI5P4K alpha inh, PLK1 PBD inh)
CCOC(=O)/C(=C/C=C1\Sc2cc(C)c(C)cc2N1CC)C(C)=O	USP1-UAF1 inh 25.1µM, USP2a block inconclusive
Nc1ccc2oc(-c3cc(Br)ccc3Cl)nc2c1	PLK1 PBD inh 30µM (no result: PI5P4K alpha inh)
O=[N+]([O-])c1ccc(S(=O)(=O)Nc2ccc(-c3ccccc3)cc2)cc1	none (no result: USP2a block)
COc1cccc(C(=O)N(Cc2nc(-c3ccc(Cl)cc3)no2)C(C)C)c1OC	none (no result: WRN inhibitor, USP2a block, PI5P4K alpha inh, PLK1 PBD inh)
O=C(COc1ccc(Br)cc1Cl)NC(=S)Nc1ccccn1	none
CCCC(=O)NC(c1ccc(Cl)cc1)c1ccc2cccnc2c1O (stereo not given)	none
CC1=NN(c2ccccc2)C(=O)C1N=Nc1ccccc1 (stereo not given)	none
COc1ccc(NC(=O)COC(=O)c2ccco2)c([N+](=O)[O-])c1	PLK1 PBD inh 27µM
CCCCCOCC1CC(C/C(C)=N/Nc2nc(-c3ccccc3)cs2)C(=O)O1 (stereo not given)	PLK1 PBD inh 21.2µM
N#CCCN(C(=S)NC(=O)c1cccs1)c1ccccc1F	PLK1 PBD inh 18.9µM
Cc1c(C(=O)O)sc2nc(/C=C/c3cccc(O)c3)[nH]c(=O)c12	WRN inhibitor inconclusive, PI5P4K alpha inh -76.8
COc1ccccc1CCc1nnc(CCC(=O)NC(C)Cc2cccc(C)n2)o1 (stereo not given)	PLK1 PBD inh 23.8µM
CCc1ccccc1NC(=O)Cn1nc(C)c2nn(-c3ccc(Cl)cc3)c(C)c2c1=O	none (no result: WRN inhibitor, USP2a block, PI5P4K alpha inh, PLK1 PBD inh)
